Results as given in PubChem BioAssay.
“And” between values parts separate entries of the source, which are not always exact repeats. Identical values can stand only once. The source made the active and inactive calls. Unless noted, no rule for the calls is given here.

Legend:
[1] = Cy5 fluorescence interference with SSB-bound oligo, artefact control for HCV NS3 helicase inhibitor project, biochemical, NIH Clinical Collection, E. coli SSB (AID 743268)
[2] = system: Hepatitis C virus NS3 helicase; assay: HCV NS3 helicase inhibitors, primary screen, biochemical, fluorescence polarization, NIH Clinical Collection (AID 743270); details: NS3 helicase binding to Cy5-dT15 DNA, stronger effect = higher value, concentration not given here
[3] = target: Single-stranded DNA-binding protein (Escherichia coli (strain K12)) (UniProt P0AGE0); assay: E. coli SSB displacement from DNA, counter-screen for HCV NS3 helicase inhibitor project, biochemical, fluorescence polarization, NIH Clinical Collection (AID 743271; in the data active = inhibition above about 28%); details: stronger effect = higher value, concentration not given here
[4] = fluorescence interference in NS3h assay format, artefact control for HCV NS3 helicase inhibitor project, biochemical, NIH Clinical Collection (AID 743272); details: fluorescence interference counterscreen, stronger effect = lower value;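 also: HCV NS3 helicase with a Cy5 labelled single stranded DNA probe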
[5] = stimulators of nuclear beta-catenin in C2C12, primary screen, imaging, WNT3A-conditioned medium, mouse C2C12, NPC library (AID 1117326; in the data active = nuclear beta-catenin stimulation mostly above about 4.2%, no sharp cut-off; inactive = mostly below about 10%); details: stronger effect = higher value
[6] = stimulators of insulin release from INS-1E, primary screen, cell-based, 5 mM glucose, NPC library (AID 1117329;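 active = compound raises insulin release from rat beta cells at 5 mM glucose, no numeric limit stated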); details: rat INS-1E insulin secretion, at 10 µM, stronger effect = higher value
[7] = growth inhibition of GSK3B-pretreated HCT116 cells – cell-based, CellTiter-Glo, 0.2 to 20 µM (AID 1117336;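 active = compounds lowering colon cancer cell viability after pretreatment blocking the GSK3B kinase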); details: HCT116 viability after GSK3B inhibitor, at 20 µM, stronger effect = higher value
[8] = inhibition of endothelial tube formation, primary screen, imaging, VEGF stimulated, CD31 staining, tube area, NPC library (AID 1117340;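 active = compound that reduces growth-factor-driven endothelial tube area in a mixed cell culture, no cutoff stated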); details: VEGF-stimulated ADSC/ECFC co-culture, at 10 µM, stronger effect = higher value
[9] = glucagon-like peptide 1 release enhancers, primary assay, NCI-H716 cell line, NPC library (AID 1117341;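 active = compound raises GLP1 secretion from the human gut endocrine cells, with no numeric limit stated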); details: NCI-H716 cells, at 10 µM, stronger effect = higher value
[10] = HCT116 colon cancer cell growth inhibition, primary screen, CellTiter-Glo luminescence, NPC library (AID 1117342;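 active = compounds that lower survival of HCT116 colon cancer cells in the luminescence readout, no numeric limit stated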); details: at 20 µM (top of the series)
[11] = CellTiter-Glo luminescent readout of SW480 viability loss, NPC library primary (AID 1117343;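 active = compounds that lower viability of the colon cancer cells in the luminescence readout, with no numeric limit stated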); details: CellTiter-Glo luminescence; at 20 µM (top of the series)
[12] = decreased DLD-1 cellular survival, CellTiter-Glo luminescent readout, NPC compound collection, primary HTS (AID 1117346;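 active = compounds that lower survival of DLD-1 colon cancer cells in the luminescence readout, no cutoff given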); details: DLD-1 viability, CellTiter-Glo luminescence; at 20 µM (top of the series)
[13] = target: 6-phosphogluconate dehydrogenase, decarboxylating (Homo sapiens) (UniProt P52209); assay: 6PGD enzyme inhibitors, primary screen, biochemical, human, recombinant enzyme, NADPH absorbance (AID 1159550;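 active = at least 20% inhibition of 6-phosphogluconate dehydrogenase activity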); details: recombinant 6PGD, NADPH absorbance 341 nm; at 10 µM; stronger effect = higher value
[14] = differential killing of epithelial or mesenchymal cells, primary screen, imaging, PC-3E GFP, TEM4-18 mCherry, co-culture (AID 1345086;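 active = compounds killing one labelled cell type while sparing the other, by normalised counts and ratio limits, not self-fluorescent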;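 as to all read-outs here: cells exposed to compound for 72 h before imaging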;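 as to red/green cell ratio (normalised): normalised mesenchymal count divided by normalised epithelial count so high means epithelial killing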); details: imaging cell counts, at 1 µM; for red/green cell ratio (normalised): actives lie on both sides, counts scaled to control wells, 1 = unselective
[15] = survival rescue of mitochondrial mutant cells in low glucose, primary screen, MELAS cybrids, Rieske KO mouse fibroblasts, CellTiter-Glo (AID 1508586;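 active = mean z-score across replicates of 1.96 or higher in either the MELAS or the Rieske mutant cell line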;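 also: z relative to plate mean and SD of compound and empty wells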)
[16] = target: NAD(+) hydrolase SARM1 (Homo sapiens) (UniProt Q6SZW1); assay: SARM1 TIR NADase inhibitors, cell lysate, NAD-Glo luminescence (AID 1508614;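 active = compound whose remaining NAD level is above about 45 nM, limit read from the data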;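 also: higher remaining NAD means stronger inhibition of SARM1 NADase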); details: SAM-TIR HEK293T lysate NADase, at 1 µM, stronger effect = higher value
[17] = target: Mitogen-activated protein kinase 7 (Homo sapiens) (UniProt Q13164); assay: ERK5 transactivation activators in reporter cells, primary screen, cell-based, HTS (AID 1508626;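 active = luciferase signal above three times the same-plate solvent-only control wells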;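 also: luciferase driven by Gal4-ERK5 fusion binding five Gal4 sites before minimal TATA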); details: HeLa Gal4-ERK5 transactivation, 18 h, at 5 µM, stronger effect = higher value
[18] = sensitizers of A549 cells to miR-34 induction, primary screen, imaging, A549 dox-inducible miR-34, nuclei and caspase counts (AID 1347080;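 active = compounds whose cell count with miR-34 switched on is under 0.7 times the count with it off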); details: A549 miR-34 inducible, Hoechst nuclei count, 48 h
F380Y = assay: modulators of BK channel variants, profiling panel, selectivity assay, cell-based, U2OS BacMam, thallium flux, beta subunits (AID 1259406;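 active = thallium flux through the channel raised or lowered by more than 3 SD from vehicle-only wells, actives on both sides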;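 also: initial slope of Thallos dye fluorescence rise after thallium is added; log ratio against the mean of 0.3% DMSO vehicle wells on the same plate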); details: at 30 µM
[19] = liver-stage malaria parasite growth inhibition, primary screen, cell-based, HepG2, luciferase luminescence, HepG2 viability (AID 624349; in the data active = parasite load remaining mostly below about 12%, no sharp cut-off; inactive = mostly above about 10%;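 also: 100% = mean of DMSO negative control wells on the same plate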); details: P. berghei liver stage in HepG2, luciferase luminescence, concentration not given here; parasite load remaining: stronger effect = lower value; viability: measured here: HepG2 viability without parasites
[20] = measured here: epithelial PC-3E GFP cell survival
[21] = measured here: mesenchymal TEM4-18 mCherry cell survival
[22] = MELAS cybrid survival, CellTiter-Glo 48 h, stronger effect = higher value
[23] = Rieske KO mouse fibroblast survival, CellTiter-Glo 72 h
[24] = stronger effect = lower value, cell number ratio, induced over uninduced
[25] = measured here: relative caspase fold change +Dox/-Dox
[26] = measured here: total cells with miR-34 induction, stronger effect = lower value
[27] = measured here: total cells without miR-34 induction

Chain of 6-phosphogluconate dehydrogenase, decarboxylating (Homo sapiens) (P52209 whole entry, looked up): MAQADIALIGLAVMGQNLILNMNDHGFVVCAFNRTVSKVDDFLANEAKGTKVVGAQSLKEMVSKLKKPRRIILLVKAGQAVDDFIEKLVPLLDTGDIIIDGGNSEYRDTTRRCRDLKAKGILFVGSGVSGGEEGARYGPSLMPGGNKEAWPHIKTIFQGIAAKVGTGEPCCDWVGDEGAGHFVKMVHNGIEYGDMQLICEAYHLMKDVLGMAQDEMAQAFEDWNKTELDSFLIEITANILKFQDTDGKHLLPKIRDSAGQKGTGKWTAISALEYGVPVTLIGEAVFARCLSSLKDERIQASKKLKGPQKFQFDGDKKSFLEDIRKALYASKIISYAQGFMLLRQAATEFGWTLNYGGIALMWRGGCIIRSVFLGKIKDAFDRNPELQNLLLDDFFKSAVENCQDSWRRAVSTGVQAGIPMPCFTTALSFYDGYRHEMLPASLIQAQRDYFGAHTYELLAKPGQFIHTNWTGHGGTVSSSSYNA
Chain of NAD(+) hydrolase SARM1 (Homo sapiens) (Q6SZW1 whole entry, looked up, the tested form may be a part): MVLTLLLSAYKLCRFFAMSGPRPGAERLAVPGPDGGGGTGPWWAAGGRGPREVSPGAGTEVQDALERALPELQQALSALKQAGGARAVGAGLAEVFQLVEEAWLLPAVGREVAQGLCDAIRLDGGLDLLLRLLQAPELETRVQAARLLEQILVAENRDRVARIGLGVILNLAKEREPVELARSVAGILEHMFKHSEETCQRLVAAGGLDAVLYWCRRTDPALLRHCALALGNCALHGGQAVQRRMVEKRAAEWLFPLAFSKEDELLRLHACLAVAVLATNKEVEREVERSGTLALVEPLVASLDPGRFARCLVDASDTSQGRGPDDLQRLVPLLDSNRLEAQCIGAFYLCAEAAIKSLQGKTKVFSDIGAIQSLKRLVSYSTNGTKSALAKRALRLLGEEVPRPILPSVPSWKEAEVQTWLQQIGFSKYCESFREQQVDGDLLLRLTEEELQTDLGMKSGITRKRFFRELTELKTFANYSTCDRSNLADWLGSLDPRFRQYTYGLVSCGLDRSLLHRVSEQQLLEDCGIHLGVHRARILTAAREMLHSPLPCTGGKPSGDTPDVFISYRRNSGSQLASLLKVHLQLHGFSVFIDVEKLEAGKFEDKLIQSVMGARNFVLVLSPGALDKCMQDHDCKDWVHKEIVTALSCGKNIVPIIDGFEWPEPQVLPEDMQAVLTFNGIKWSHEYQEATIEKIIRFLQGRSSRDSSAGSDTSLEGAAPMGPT
Chain of Mitogen-activated protein kinase 7 (Homo sapiens) (Q13164 whole entry, looked up, the tested form may be a part): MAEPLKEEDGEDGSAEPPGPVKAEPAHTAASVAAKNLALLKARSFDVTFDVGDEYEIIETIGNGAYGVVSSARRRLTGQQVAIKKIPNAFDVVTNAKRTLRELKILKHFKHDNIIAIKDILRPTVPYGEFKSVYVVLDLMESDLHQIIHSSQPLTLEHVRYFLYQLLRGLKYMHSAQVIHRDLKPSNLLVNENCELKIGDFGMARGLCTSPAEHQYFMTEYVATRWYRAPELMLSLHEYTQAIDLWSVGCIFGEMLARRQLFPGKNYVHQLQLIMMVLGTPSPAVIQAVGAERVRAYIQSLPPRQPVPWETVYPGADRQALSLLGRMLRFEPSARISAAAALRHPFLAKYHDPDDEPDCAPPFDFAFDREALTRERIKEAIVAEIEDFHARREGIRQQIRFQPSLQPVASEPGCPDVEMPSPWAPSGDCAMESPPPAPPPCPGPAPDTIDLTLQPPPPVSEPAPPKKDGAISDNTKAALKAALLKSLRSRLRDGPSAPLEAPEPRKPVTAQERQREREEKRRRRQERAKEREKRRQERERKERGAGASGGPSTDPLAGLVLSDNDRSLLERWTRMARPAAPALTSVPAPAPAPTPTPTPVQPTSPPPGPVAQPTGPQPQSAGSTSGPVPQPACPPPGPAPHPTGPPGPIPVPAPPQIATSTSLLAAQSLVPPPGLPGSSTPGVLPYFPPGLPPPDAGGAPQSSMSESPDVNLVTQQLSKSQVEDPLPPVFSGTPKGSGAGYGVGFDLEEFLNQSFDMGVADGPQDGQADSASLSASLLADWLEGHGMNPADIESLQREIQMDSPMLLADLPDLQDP

CCCCc1oc2ccccc2c1C(=O)c1cc(I)c(OCCN(CC)CC)c(I)c1
1.02: normalised cell number [14, 20]
0.341 and -0.317 and -0.0304: z-score [15, 23]
1.1: normalised cell number [14, 21]
0.8%: nuclear beta-catenin stimulation ([5]; stimulation, at 2 µM)
active: nuclear beta-catenin stimulation ([5]; at 10 µM) 71.4% | viability decrease [7] 103% | tube area decrease [8] 110% | inhibition of viability [10] 102% | viability decrease (inhibition) [11] 129% | viability decrease (inhibition) [12] 105%
inactive: fluorescence ratio [1] 0.96 | inhibition [2] -1.97% | inhibition [3] 1.97% | fluorescence ratio [4] 0.95 | insulin secretion stimulation [6] 0.6% | GLP1 secretion stimulation [9] 3.9% | inhibition [13] 7.85% | red/green cell ratio (normalised) [14] 1.08 | z-score [15, 22] -0.425 and -1.46 and 0.238 | remaining NAD [16] 10 nM | luciferase signal [17] 44 AU

CCn1cc(C(=O)O)c(=O)c2cc(F)c(N3CCNCC3)cc21
0.92 and 1.12: normalised cell number [14, 20]
9310 and 13200 and 11400: cell count [18, 27]
inactive: nuclear beta-catenin stimulation ([5]; at 10 µM) 0.1% | insulin secretion stimulation [6] 1.1% | viability decrease [7] 13.9% | tube area decrease [8] -4.6% | GLP1 secretion stimulation [9] 4.3% | inhibition of viability [10] 4.5% | viability decrease (inhibition) [11] -12% | viability decrease (inhibition) [12] -0.1% | inhibition [13] -0.111% | red/green cell ratio (normalised) [14] 1.22 and 1.14 | fold change [18, 24] 0.843 and 0.881 and 0.867 | z-score [15, 22] 1.33 and -0.232 | remaining NAD [16] 10 nM | luciferase signal [17] 56 AU
-1.2%: nuclear beta-catenin stimulation ([5]; stimulation, at 2 µM)
7840 and 11600 and 9850: cell count [18, 26]
1.43 and 1.17: fold change [18, 25]
1.13 and 1.28: normalised cell number [14, 21]
-0.144 and -0.221: z-score [15, 23]

CCN(CC)C(=S)SSC(=S)N(CC)CC
0.27: normalised cell number [14, 20]
inactive: fluorescence ratio [1] 0.98 | inhibition [2] -1.19% | inhibition [3] -1.64% | fluorescence ratio [4] 0.99 | nuclear beta-catenin stimulation ([5]; at 10 µM) 5.4% | insulin secretion stimulation [6] 4.8% | viability decrease [7] 9.9% | tube area decrease [8] 35.6% | GLP1 secretion stimulation [9] 6.3% | inhibition of viability [10] 18.6% | viability decrease (inhibition) [11] 39.4% | viability decrease (inhibition) [12] 30.8% | inhibition [13] 1.47% | red/green cell ratio (normalised) [14] 0.63 | remaining NAD [16] 10 nM | luciferase signal [17] 16 AU | log fold change Tl+ flux (F380Y) -0.0143
0.17: normalised cell number [14, 21]
-4.19 and 10.8 and 3.81: z-score [15, 23]
-0.351 (inactive) and 0.325 and -1.17: z-score [15, 22]
2.3%: nuclear beta-catenin stimulation ([5]; stimulation, at 2 µM)

O=C(c1ccccc1)c1ccc2n1CCC2C(=O)O (stereo not given)
-0.5%: nuclear beta-catenin stimulation ([5]; stimulation, at 2 µM)
1.24: normalised cell number [14, 21]
-0.239 and 0.894 and -0.237: z-score [15, 23]
inactive: fluorescence ratio [1] 1.01 | inhibition [2] -2.77% | inhibition [3] -7.8% | fluorescence ratio [4] 0.99 | nuclear beta-catenin stimulation ([5]; at 10 µM) -0.4% | insulin secretion stimulation [6] 0.8% | viability decrease [7] 3.4% | tube area decrease [8] 15.4% | GLP1 secretion stimulation [9] -3.6% | inhibition of viability [10] -1.1% | viability decrease (inhibition) [11] 1.1% | viability decrease (inhibition) [12] 11.4% | inhibition [13] 6.58% | red/green cell ratio (normalised) [14] 1.03 | z-score [15, 22] 0.234 and -0.244 and -0.284 | remaining NAD [16] 10 nM | luciferase signal [17] 36 AU
1.2: normalised cell number [14, 20]

CC[C@]1(O)C[C@@H]2CN(CCc3c([nH]c4ccccc34)[C@@](C(=O)OC)(c3cc4c(cc3OC)N(C)[C@H]3[C@@](O)(C(=O)OC)[C@H](OC(C)=O)[C@]5(CC)C=CCN6CC[C@]43[C@@H]65)C2)C1
0.797: fold change [18, 25]
inactive: insulin secretion stimulation [6] 5.8% and 3.65% | GLP1 secretion stimulation [9] -1.3% and 5.9% | fold change [18, 24] 1.08 | remaining NAD [16] 10 nM | luciferase signal [17] 72 AU
active: nuclear beta-catenin stimulation ([5]; at 10 µM) 78.2% and 46.4% | viability decrease [7] 84.6% and 97.7% | tube area decrease [8] 108% and 104% | inhibition of viability [10] 79.8% and 74.2% | viability decrease (inhibition) [11] 89.7% and 76.2% | viability decrease (inhibition) [12] 84.7% and 75.3%
794: cell count [18, 26]
49.7% and 61.6%: nuclear beta-catenin stimulation ([5]; stimulation, at 2 µM)
738: cell count [18, 27]

C[C@@H]1C[C@H]2[C@@H]3CCC4=CC(=O)C=C[C@]4(C)[C@@]3(F)[C@@H](O)C[C@]2(C)[C@@]1(O)C(=O)CO
86.4% and 108%: viability [19]
-1.3%: nuclear beta-catenin stimulation ([5]; stimulation, at 2 µM)
0.569: z-score [15, 23]
1.6 and 0.779 and 1.31: fold change [18, 25]
7720 and 3310 and 7020: cell count [18, 26]
inactive: parasite load remaining [19] 76.8% and 55.7% | fluorescence ratio [1] 1.05 | inhibition [2] -3.18% | inhibition [3] 0.29% | fluorescence ratio [4] 1 | nuclear beta-catenin stimulation ([5]; at 10 µM) -0.3% | insulin secretion stimulation [6] 8.4% | viability decrease [7] -0.1% | tube area decrease [8] -12.9% | GLP1 secretion stimulation [9] 4.4% | inhibition of viability [10] -7% | viability decrease (inhibition) [11] -0.8% | viability decrease (inhibition) [12] 5.8% | inhibition [13] 0.502% | fold change [18, 24] 0.906 and 0.84 and 0.875 | z-score [15, 22] 0.843 | remaining NAD [16] 10 nM | luciferase signal [17] 100 AU | log fold change Tl+ flux (F380Y) 0.096
8520 and 3940 and 8020: cell count [18, 27]

CC(=O)O[C@]1(C(C)=O)CC[C@H]2[C@@H]3C=C(C)C4=CC(=O)CC[C@]4(C)[C@H]3CC[C@@]21C
active: viability decrease (inhibition) [11] 59.6%
7300 and 6980: cell count [18, 26]
93.3% and 69.6% and 81%: viability [19]
inactive: parasite load remaining [19] 111% and 60.7% and 27.2% | fluorescence ratio [1] 1.01 | inhibition [2] 3.56% | inhibition [3] 3.75% | fluorescence ratio [4] 0.98 | nuclear beta-catenin stimulation ([5]; at 10 µM) 2.7% | insulin secretion stimulation [6] 0.1% | viability decrease [7] -86.9% | tube area decrease [8] -10.2% | GLP1 secretion stimulation [9] 0% | inhibition of viability [10] 46.5% | viability decrease (inhibition) [12] 22.4% | inhibition [13] -2.23% | fold change [18, 24] 0.793 and 0.839 | z-score [15, 22] -0.444 and 0.0969 | remaining NAD [16] 10 nM | luciferase signal [17] 52 AU | log fold change Tl+ flux (F380Y) 0.00819
-0.239 and -0.33: z-score [15, 23]
1.9%: nuclear beta-catenin stimulation ([5]; stimulation, at 2 µM)
9200 and 8320: cell count [18, 27]
1.65 and 1.15: fold change [18, 25]
